Assay [1] concerns TRPC4 beta (transient receptor potential cation channel C4), mouse. Nature of the assay: TRPC4 cation channel opening, retest – cell-based, Fluo4 calcium, HEK293 TRPC4beta/mu-opioid, duplicates, 10 µM, confirmation (AID 2426;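 active = fluorescence ratio normalized to control raised more than 50% in primary screen plus both repeat runs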;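 as to activation: percent rise of integrated ratio over buffer wells lacking compound which define 0%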). The following applies: Fluo4 calcium fluorescence, at 10 µM; stronger effect = higher value.
In assay [2] the test system is transient receptor potential cation channel C4 beta (TRPC4), mouse. Nature of the assay: TRPC4 cation channel opening, second retest – cell-based, second round, Fluo4, HEK293 TRPC4beta/mu-opioid, 1 µM, confirmation (AID 2461;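 active = primary screen active and over 50% activation in each of two duplicate runs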). As to conditions: Fluo4 calcium fluorescence, at 1 µM; stronger effect = higher value.
For assay [3], the system named is TRPC4 (transient receptor potential cation channel C4 beta), mouse. Kind of assay: potentiation of DAMGO EC20 TRPC4 response – cell-based, second round, Fluo-4, HEK293 TRPC4beta/mu-opioid, 1 µM, confirmation (AID 2554;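 active = primary screen hit whose fluorescence ratio, in both repeats, exceeds the weak agonist control mean by 3 SD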). The following applies: DAMGO EC20, Fluo-4 calcium flux, at 1 µM; stronger effect = higher value. A general note: A change in cytosolic calcium serves as a functional read-out for many receptors and channels.

The test system of assay [4] is TRPC4 beta (transient receptor potential cation channel C4), mouse. Kind of assay: potentiation of DAMGO EC20 TRPC4 response – cell-based, Fluo-4, HEK293 TRPC4beta/mu-opioid, confirmation (AID 2555;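 active = primary screen hit whose calcium fluorescence ratio, in both repeats, exceeds the weak agonist control mean by 3 SD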). As to conditions: DAMGO EC20, Fluo-4 calcium flux, at 10 µM; stronger effect = higher value.
Assay [5] concerns the target Short transient receptor potential channel 4 (Mus musculus) (UniProt Q9QUQ5). Nature of the assay: blockers of DAMGO-evoked TRPC4 calcium flux – cell-based, Fluo4, HEK293 TRPC4beta/mu-opioid, confirmation (AID 2636;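 active = calcium signal cut by more than 3 SD below the full-agonist control yet still positive, in both repeats and the earlier primary screen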). The following applies: at 10 µM; stronger effect = higher value.
For assay [6] the target is unchanged. Nature of the assay: blockers of DAMGO-evoked TRPC4 calcium flux – cell-based, second round, Fluo4, HEK293 TRPC4beta/mu-opioid, 1 µM, confirmation (AID 2637;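 active = calcium signal ratio cut to more than 3 SD under the fully stimulated control mean yet still positive, in both repeats and the primary screen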). The following applies: at 1 µM; stronger effect = higher value.
The target is the same in assay [7]. Nature of the assay: calcium entry via TRPC4 opening agents – cell-based, HEK293 TRPC4/mu-opioid, Fluo-4 calcium, dose response (AID 434937). The following applies: HEK293 TRPC4 cells, Fluo-4 calcium fluorescence ratio; series mostly up to 20 µM.
For assay [8] the target is unchanged. Kind of assay: potentiation of DAMGO-evoked TRPC4 calcium signal – cell-based, HEK293 TRPC4/mu-opioid, Fluo-4 calcium, EC20 DAMGO, dose response (AID 434941;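 active = earlier screen potentiator hit that boosts the TRPC4 ion channel at some dose, with a dose response; inactive = no potentiation, no dose response, or not a prior hit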;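 also: calcium entry triggered by an EC20 dose of DAMGO at the co-expressed mu-opioid receptor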). As to conditions: HEK293 TRPC4/mu-opioid cells, Fluo-4 calcium fluorescence; series mostly up to 20 µM.
The target is the same in assay [9]. Kind of assay: block of DAMGO-driven TRPC4 calcium entry – cell-based, HEK293 TRPC4/mu-opioid, Fluo-4 calcium, dose response (AID 434942;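 active = primary screen inhibitor hit that blocks the TRPC4 channel at some tested dose, yielding a dose curve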). The following applies: HEK293 TRPC4/mu-opioid cells, DAMGO-evoked Fluo-4 calcium ratio; series mostly up to 20 µM.
The target of assay [10] is Short transient receptor potential channel 6 (Mus musculus) (UniProt Q61143). Kind of assay: TRPC6 blockade by TRPC4 inhibitor hits – cell-based, HEK293, membrane potential dye, duplicate, selectivity assay for TRPC4 inhibitor project, confirmation (AID 434948;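 active = active in primary screen and both duplicates, each dropping signal beyond three positive-control SD with fluorescence still positive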). The following applies: HEK293 TRPC6, membrane potential dye fluorescence, at 10 µM, stimulated with maximal-effect acetylcholine; stronger effect = higher value.
Chain of Short transient receptor potential channel 6 (Mus musculus) (Q61143 whole entry, looked up): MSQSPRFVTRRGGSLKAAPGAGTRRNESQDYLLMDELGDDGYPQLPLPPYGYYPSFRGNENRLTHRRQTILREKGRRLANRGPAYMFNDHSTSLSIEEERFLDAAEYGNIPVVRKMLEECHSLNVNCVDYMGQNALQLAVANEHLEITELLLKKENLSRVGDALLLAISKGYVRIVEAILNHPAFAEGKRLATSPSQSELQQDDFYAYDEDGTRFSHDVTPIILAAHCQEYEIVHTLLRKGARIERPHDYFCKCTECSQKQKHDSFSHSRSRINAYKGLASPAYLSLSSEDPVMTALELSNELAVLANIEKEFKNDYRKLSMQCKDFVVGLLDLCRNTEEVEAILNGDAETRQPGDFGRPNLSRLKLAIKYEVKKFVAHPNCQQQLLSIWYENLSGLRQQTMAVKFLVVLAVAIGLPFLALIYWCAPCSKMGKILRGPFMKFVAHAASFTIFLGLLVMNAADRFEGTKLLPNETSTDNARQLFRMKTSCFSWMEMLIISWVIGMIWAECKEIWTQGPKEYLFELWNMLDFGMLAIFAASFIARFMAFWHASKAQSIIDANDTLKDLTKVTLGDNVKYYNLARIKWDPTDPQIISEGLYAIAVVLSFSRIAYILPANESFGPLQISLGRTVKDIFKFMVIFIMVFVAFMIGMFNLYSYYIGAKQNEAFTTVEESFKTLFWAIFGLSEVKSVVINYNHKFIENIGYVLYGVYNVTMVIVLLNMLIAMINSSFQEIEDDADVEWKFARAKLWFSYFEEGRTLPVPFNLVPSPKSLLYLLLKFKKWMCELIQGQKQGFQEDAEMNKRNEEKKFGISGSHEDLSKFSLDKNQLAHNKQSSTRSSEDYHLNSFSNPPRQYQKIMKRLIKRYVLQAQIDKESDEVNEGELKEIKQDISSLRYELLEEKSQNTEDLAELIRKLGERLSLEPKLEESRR

The target is the same in assay [11]. Kind of assay: TRPC6 opening by TRPC4 activator hits – cell-based, HEK293, membrane potential dye, duplicate, selectivity assay for TRPC4 activator project, confirmation (AID 434950;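 active = membrane potential signal rise above negative control mean plus 3 SD in both duplicates, also active in the earlier TRPC4 screen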;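 as to activation: 0% = buffer only wells and 100% = acetylcholine maximal-effect wells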). As to conditions: HEK293 TRPC6, membrane potential fluorescence, at 10 µM; activation: stronger effect = higher value; outcome: activation.
For assay [12] the target is unchanged. Kind of assay: positive modulators of mouse TRPC6 channel – HEK293 cells, membrane potential dye, duplicate, selectivity assay for TRPC4 potentiator project, confirmation (AID 434952;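 active = compound raising the membrane signal above positive-control mean plus 3 SD in both repeats, and a primary screen hit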). As to conditions: HEK293 TRPC6, membrane potential dye fluorescence, at 10 µM, maximal acetylcholine added after compound; stronger effect = higher value.
For assay [13], the target named is Short transient receptor potential channel 4 (Mus musculus) (UniProt Q9QUQ5). Nature of the assay: calcium flux activators in TRPC4/5HT1a cells, counter-screen for TRPC4 activator project, cell-based, second counter screen, HEK293 TRPC4/5HT1a, Fluo-4 (AID 434977;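 active = calcium signal rise above buffer-control mean plus 5 SD in both duplicates, and also a hit in the primary screen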;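 as to activation: plate controls were assay buffer for no effect and maximal serotonin response for full effect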). The following applies: Fluo-4 calcium flux, at 10 µM; stronger effect = higher value.
Chain of Short transient receptor potential channel 4 (Mus musculus) (Q9QUQ5 whole entry, looked up): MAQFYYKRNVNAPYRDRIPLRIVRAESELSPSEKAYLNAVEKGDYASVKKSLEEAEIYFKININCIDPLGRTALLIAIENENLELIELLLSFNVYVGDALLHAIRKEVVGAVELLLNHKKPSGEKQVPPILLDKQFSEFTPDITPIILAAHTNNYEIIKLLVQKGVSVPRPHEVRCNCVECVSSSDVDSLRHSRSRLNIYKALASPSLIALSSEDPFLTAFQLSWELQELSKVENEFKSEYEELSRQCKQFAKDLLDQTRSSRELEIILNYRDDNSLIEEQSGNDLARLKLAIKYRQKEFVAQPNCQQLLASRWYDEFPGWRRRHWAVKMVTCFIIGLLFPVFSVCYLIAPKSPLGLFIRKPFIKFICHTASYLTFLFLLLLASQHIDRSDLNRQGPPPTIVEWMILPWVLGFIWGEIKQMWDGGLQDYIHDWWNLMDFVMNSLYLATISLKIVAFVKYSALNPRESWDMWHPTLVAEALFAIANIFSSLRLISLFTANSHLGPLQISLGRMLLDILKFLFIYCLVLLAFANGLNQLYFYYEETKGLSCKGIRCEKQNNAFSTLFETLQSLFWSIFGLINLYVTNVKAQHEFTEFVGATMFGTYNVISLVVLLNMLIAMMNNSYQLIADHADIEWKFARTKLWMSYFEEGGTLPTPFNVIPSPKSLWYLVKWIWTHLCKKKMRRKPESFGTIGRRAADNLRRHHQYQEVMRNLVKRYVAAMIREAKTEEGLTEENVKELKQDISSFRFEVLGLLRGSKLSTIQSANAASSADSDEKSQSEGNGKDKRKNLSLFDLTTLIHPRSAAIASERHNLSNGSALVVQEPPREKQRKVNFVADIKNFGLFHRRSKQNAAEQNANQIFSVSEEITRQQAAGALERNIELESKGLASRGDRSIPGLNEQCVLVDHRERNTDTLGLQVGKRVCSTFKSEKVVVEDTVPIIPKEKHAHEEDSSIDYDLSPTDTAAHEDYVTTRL
The nature of assay [14]: serotonin-gated TRPC4 signal block – cell-based, second counter screen, HEK293 TRPC4/5HT1a, Fluo-4, counter-screen for TRPC4 inhibitor project, confirmation (AID 434978;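 active = primary screen active whose calcium signal fell more than 3 SD beyond the full-serotonin control mean in both duplicate plates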;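 also: serotonin given first at submaximal then at maximal dose after compound preincubation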). The following applies: Fluo-4 calcium flux, at 10 µM, serotonin added to trigger calcium flux; stronger effect = higher value.
Assay [15] has as its system TRPC4 (mouse), co-expressed with 5HT1a in HEK293. Nature of the assay: enhancement of serotonin-evoked TRPC4 response – cell-based, second counter screen, HEK293 TRPC4/5HT1a, Fluo-4, counter-screen for TRPC4 potentiator project, confirmation (AID 434979;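 active = signal rise over 3 SD above mean of control wells given weak agonist, in both repeats and first screen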). As to conditions: Fluo-4 calcium flux, at 10 µM, serotonin added at its EC20 dose; stronger effect = higher value. A general note: The purpose of a counterscreen is to sort out artefacts and off-target activity.

Assay [16] in a line: nonspecific calcium rise without TRPC4 – cell-based, HEK293 mu-opioid receptor line, counter-screen for TRPC4 activator project, confirmation (AID 449723;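 active = hit in primary screen, with calcium signal over 5 SD above buffer well mean in both duplicates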;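 also: counter screen cells carry the mu-opioid receptor alone and lack TRPC4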). The following applies: HEK293 mu-opioid cells, Fluo-4 calcium fluorescence, at 10 µM; stronger effect = higher value.
A short description of assay [17]: nonspecific potentiation of DAMGO calcium response – cell-based, HEK293 mu-opioid receptor line, counter-screen for TRPC4 allosteric potentiator project, confirmation (AID 449724;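 active = calcium signal rise more than 3 SD above the low-dose agonist control mean, in both duplicate plates and the primary screen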;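 also: HEK293 cells carrying mu-opioid receptor only with no TRPC4 channel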). The following applies: HEK293 mu-opioid receptor cells, Fluo-4 calcium flux, at 10 µM, compound added before EC20 DAMGO stimulus; stronger effect = higher value.

For some of these results: Potency and affinity values are given separately. Calls of active or inactive are those of the source.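 The calls were made as follows, unless noted: active = primary screen activator hit with a dose response curve and TRPC4 channel activation at any tested dose; inactive = no activation, no dose response, or not a primary hit.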

With `CCN1C(=O)/C(=C\N2CCCc3ccccc32)SC1=S`, the outcome in assay [1], in assay [2], in assay [3], in [4], in assay [5] and in assay [6] was inactive. Besides, the result in [7], in assay [8], in assay [9], in assay [10], in [11] and in assay [12] was inactive. In addition, the outcome in assay [13], in [14], in assay [15], in [16] and in assay [17] was inactive.
For `Cc1cc(C)nc(NNS(=O)(=O)c2ccc(F)c(Cl)c2)n1`, the result in [1], in assay [2], in assay [3], in assay [4], in [5] and in [6] was inactive. Moreover, the outcome in [7], in assay [8], in assay [9], in assay [10], in assay [11] and in assay [12] was inactive. The outcome in assay [13], in assay [14], in assay [16] and in assay [17] was inactive. Further, in [15], the potentiation is 6.83% (active).
As to `COC(=O)C(CC(=O)Nc1cc(C)ccc1C)Nc1ccccc1OC` (stereo not drawn), the outcome in [1], in assay [2], in assay [3], in assay [4], in [5] and in [6] was inactive. In addition, the result in assay [7], in [8], in [9], in assay [10], in [12] and in assay [13] was inactive. Further, the result in assay [14], in assay [15], in [16] and in [17] was inactive. Moreover, the activation in [11] is 40.5% (active).
For `C(#Cc1ccccc1)C[N+]1(CC#Cc2cccc3ccccc23)CCCC1`, the outcome in assay [1], in assay [2], in assay [3], in assay [4], in [5] and in assay [6] was inactive. Besides, the result in assay [7], in [8], in [9], in assay [10], in [11] and in [12] was inactive. Besides, the result in assay [13], in [14], in assay [15], in [16] and in [17] was inactive.
For the compound `CC(C)CN(C(=O)COC(=O)CCC(=O)c1ccc(Cl)cc1)c1c(N)n(Cc2ccccc2)c(=O)[nH]c1=O`, the result in assay [1], in [2], in assay [3], in assay [4], in assay [5] and in assay [6] was inactive. Also, the outcome in assay [7], in assay [8], in [9], in assay [10], in [11] and in assay [12] was inactive. Besides, the result in assay [13], in assay [14], in [15], in [16] and in assay [17] was inactive.
As to `Cc1ccc(-c2cn(-c3ccccc3)c(SCC(N)=O)n2)cc1C`, the outcome in assay [1], in [2], in assay [4], in assay [5], in assay [6] and in assay [7] was inactive. For the same compound, the outcome in assay [8], in assay [9], in assay [10], in [11], in [12] and in assay [13] was inactive. Further, the result in assay [14] and in [16] was inactive. Besides, the figures for the potentiation in assay [3] and in [15] were 29% (active) and 25.4% (active), respectively. For the same compound, the activation in assay [17] was 741% (active).
Consider `Cc1cc(Cl)cc(C)c1OCCCCCn1ccnc1`, for which the results for the activation in assay [1], in [11] and in assay [13] were 88% (active), 47% (active) and 34% (active), respectively. Besides, the outcome in assay [2], in [3], in assay [4], in [5], in [6] and in [7] was inactive. The outcome in assay [8], in [9], in [10], in [12], in assay [14] and in [15] was inactive. For the same compound, the outcome in [16] and in [17] was inactive.
For the compound `CCN(CC)CC(=O)Nc1ccccc1SCC(=O)Nc1ccsc1C(=O)OC`, the result in [1], in assay [2], in assay [3], in assay [4], in assay [5] and in assay [6] was inactive. In addition, the result in assay [7], in assay [8], in [9], in assay [10], in [11] and in [12] was inactive. Further, the outcome in assay [13], in assay [14], in assay [15], in assay [16] and in assay [17] was inactive.
For the compound `COc1ccc(CN2CCN(c3nc4ccccc4s3)CC2)cc1`, the outcome in assay [1], in assay [2], in assay [3], in assay [4], in assay [5] and in assay [6] was inactive. Moreover, the result in [7], in assay [8], in assay [9], in [10], in assay [11] and in [12] was inactive. Also, the result in assay [13], in assay [14], in [16] and in [17] was inactive. Moreover, the potentiation in assay [15] is 12.4% (active).
Consider `COc1ccc(CCN2CCCC(CN(C)C(=O)c3ccoc3)C2)cc1` (stereo not drawn), for which the outcome in assay [1], in assay [2], in [3], in [4], in assay [5] and in assay [6] was inactive. In addition, the outcome in assay [7], in [8], in [9], in [10], in [11] and in assay [12] was inactive. Also, the outcome in assay [13], in assay [14], in assay [16] and in assay [17] was inactive. Besides, the potentiation in assay [15] is 14.1% (active).
As to `Cc1cc(Oc2ccc(C(C)(C)C)cc2)nc(N2CCOCC2)n1`, the result in assay [1], in [2], in assay [3], in assay [5], in assay [6] and in assay [7] was inactive. Further, the result in assay [8], in [9], in [10], in assay [11], in assay [12] and in [13] was inactive. Further, the outcome in assay [14], in assay [16] and in [17] was inactive. Also, the potentiation is 7% (active) in assay [4] and 21.6% (active) in [15].
On to `O=C(O)c1nn(CC(=O)N2CCN(c3ncc(C(F)(F)F)cc3Cl)CC2)c(=O)c2ccccc12`, for which the outcome in [1], in assay [2], in assay [3], in assay [4], in [5] and in [6] was inactive. The outcome in assay [7], in assay [8], in assay [9], in assay [10], in assay [11] and in [12] was inactive. Besides, the outcome in assay [13], in [14], in assay [15], in assay [16] and in assay [17] was inactive.
In the case of `CCOC(=O)c1c(C)n(C)c2ccc(OCC(O)CNCCc3ccccc3)cc12` (stereo not drawn), the outcome in assay [1], in assay [2], in [3], in [4], in [5] and in assay [6] was inactive. Besides, the outcome in assay [7], in [8], in assay [9], in [10], in assay [11] and in assay [12] was inactive. For the same compound, the result in assay [13], in [14], in [15], in assay [16] and in assay [17] was inactive.
For the compound `O=C(C1=C[C@H](c2ccc(C(F)(F)F)cc2)C[C@H](OCCCCO)O1)N1CCN(Cc2ccccc2)CC1`, the outcome in assay [1], in assay [2], in assay [3], in [4], in assay [5] and in assay [6] was inactive. In addition, the outcome in assay [7], in [8], in [9], in assay [10], in assay [12] and in assay [13] was inactive. Also, the outcome in [14], in assay [15], in [16] and in assay [17] was inactive. For the same compound, the activation in assay [11] is 35% (active).

The values are drawn from PubChem BioAssay.
